Data on three compounds can be found in PubChem BioAssay (Tox21).

Inconclusive results are not listed. Active and inactive are the calls of the source. Calls come from the whole dose curve; as a rule, active = well fitted inhibition curve with a large enough effect in the repeat runs; inconclusive = weak or mixed curves; inactive = flat fitted curve, though single readings scatter.
% is set by controls: 0 for no effect and ±100 for the full control effect; potency is the fitted concentration of half-maximal effect.

Voltage-gated inwardly rectifying potassium channel KCNH2 (Homo sapiens), sequence (Q12809 whole entry, looked up): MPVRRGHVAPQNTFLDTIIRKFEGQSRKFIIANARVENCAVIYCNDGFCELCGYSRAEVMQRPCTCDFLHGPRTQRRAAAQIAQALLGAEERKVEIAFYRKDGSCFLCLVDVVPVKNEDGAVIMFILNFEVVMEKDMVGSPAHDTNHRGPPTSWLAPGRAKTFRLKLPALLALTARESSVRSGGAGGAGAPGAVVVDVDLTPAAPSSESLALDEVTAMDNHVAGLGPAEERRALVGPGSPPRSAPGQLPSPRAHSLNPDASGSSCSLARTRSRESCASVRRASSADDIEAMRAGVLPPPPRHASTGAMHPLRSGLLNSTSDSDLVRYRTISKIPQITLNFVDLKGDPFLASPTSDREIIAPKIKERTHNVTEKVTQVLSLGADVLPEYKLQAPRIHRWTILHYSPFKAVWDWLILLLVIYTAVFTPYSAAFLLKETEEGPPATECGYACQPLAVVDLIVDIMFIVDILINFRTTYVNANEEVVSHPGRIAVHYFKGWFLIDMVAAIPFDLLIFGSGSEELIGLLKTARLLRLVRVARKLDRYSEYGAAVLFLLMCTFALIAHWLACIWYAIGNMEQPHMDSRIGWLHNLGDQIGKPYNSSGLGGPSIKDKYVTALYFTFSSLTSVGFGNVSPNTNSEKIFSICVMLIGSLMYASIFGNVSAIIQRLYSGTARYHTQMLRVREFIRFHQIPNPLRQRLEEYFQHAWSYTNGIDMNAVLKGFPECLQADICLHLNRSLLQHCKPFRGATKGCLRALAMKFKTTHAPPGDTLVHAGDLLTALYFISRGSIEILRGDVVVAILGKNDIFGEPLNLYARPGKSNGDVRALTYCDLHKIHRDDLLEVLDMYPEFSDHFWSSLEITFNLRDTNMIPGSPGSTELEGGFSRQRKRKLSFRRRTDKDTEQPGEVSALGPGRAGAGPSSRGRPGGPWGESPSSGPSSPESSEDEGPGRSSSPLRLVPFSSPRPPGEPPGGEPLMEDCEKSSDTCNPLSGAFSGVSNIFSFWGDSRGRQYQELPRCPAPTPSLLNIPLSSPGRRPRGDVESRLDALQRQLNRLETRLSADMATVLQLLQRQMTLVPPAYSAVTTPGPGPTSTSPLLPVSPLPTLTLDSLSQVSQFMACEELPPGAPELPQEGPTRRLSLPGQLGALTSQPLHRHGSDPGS

The assay addresses Voltage-gated inwardly rectifying potassium channel KCNH2 (Homo sapiens) (UniProt Q12809). The assay can be described thus: Human Ether-a-go-go-Related Gene (hERG) channel small molecule antagonists: fluorescence cell-based qHTS assay (AID 1671200). Note: nearly all actives have a fitted effect of over 50% in size. As to conditions: hERG-U2OS cells, FluxOR thallium flux fluorescence; series mostly up to 76.8 µM; activity change, negative = inhibition: at the top concentration. The method in brief:
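Thallium flux as potassium surrogate: FluxOR II dye loaded 1 h at room temperature into hERG-expressing U2OS cells, then stimulus buffer added after 10 min. Kinetic 480 nm excitation/540 nm emission read, 2 min.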
(hERG is a cardiac potassium channel; its block is linked to QT prolongation.)
Regarding `CCC1=C[C@@H]2CN(C1)Cc1c([nH]c3ccccc13)[C@@](C(=O)OC)(c1cc3c(cc1OC)N(C)[C@H]1[C@@](O)(C(=O)OC)[C@H](OC(C)=O)[C@]4(CC)C=CCN5CC[C@]31[C@@H]54)C2`, the Potency is 6.74 µM (active).
Turning to `Clc1ccc(C(Cn2ccnc2)OCc2ccc(Sc3ccccc3)cc2)c(Cl)c1` (stereo not drawn), the Potency is 9.52 µM (active).
As to `O=C(Nc1cccc([N+](=O)[O-])c1)c1cc2ccccc2cc1O`, the “activity change, negative = inhibition” value is -4.12% (inactive).
